# Results as given in PMC7862700, “An all-to-all approach to the identification of sequence-specific readers for epigenetic DNA modifications on cytosine”.
# Assays:
# Experiment in all cases: DAPPL (digital affinity profiling via proximity ligation, sequencing); 10 mM Tris-HCl pH 7.5, 50 mM NaCl, 1 mM DTT, 4% glycerol, room temperature, 30 min; GST-TFs on glutathione beads, 16-mer random dsDNA library, 0.1% formaldehyde crosslink after washing; high values mean tight binding
# FLI1 = target: T1, FLI1 (Homo sapiens, UniProt Q01543 1-452); conditions: protein: recombinant; tags: N-terminal GST; dsDNA, one strand shown
# T1 sequence: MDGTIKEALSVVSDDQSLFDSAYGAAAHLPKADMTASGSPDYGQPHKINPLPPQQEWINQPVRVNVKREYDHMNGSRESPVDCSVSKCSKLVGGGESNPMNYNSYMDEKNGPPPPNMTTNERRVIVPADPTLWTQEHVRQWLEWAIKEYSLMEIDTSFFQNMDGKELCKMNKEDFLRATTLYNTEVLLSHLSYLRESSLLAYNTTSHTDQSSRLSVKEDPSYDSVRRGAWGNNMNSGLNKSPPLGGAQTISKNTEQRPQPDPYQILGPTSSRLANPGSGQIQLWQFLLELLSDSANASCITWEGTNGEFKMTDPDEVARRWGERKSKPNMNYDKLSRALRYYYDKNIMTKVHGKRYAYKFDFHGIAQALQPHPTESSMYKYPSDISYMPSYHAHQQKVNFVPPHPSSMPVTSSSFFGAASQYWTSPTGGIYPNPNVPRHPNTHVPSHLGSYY
# In short: (§1)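 Binding signal is given per hexamer as its read frequency for a factor divided by its frequency in the tag-only sample. GST-fused human transcription factors were expressed in yeast, captured on glutathione beads, barcoded with DNA and pooled with that sample, then incubated with 200 nmole of a 16-mer random double-stranded DNA library in Tris/NaCl/DTT/glycerol buffer for 30 min at room temperature. The pools were then washed, crosslinked, proximity-ligated, amplified by PCR and sequenced on an Illumina NextSeq500.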
# ELK1 = target: T2, ELK1 (Homo sapiens, UniProt P19419 1-428); conditions: protein: recombinant; tags: N-terminal GST; dsDNA, one strand shown
# T2 sequence: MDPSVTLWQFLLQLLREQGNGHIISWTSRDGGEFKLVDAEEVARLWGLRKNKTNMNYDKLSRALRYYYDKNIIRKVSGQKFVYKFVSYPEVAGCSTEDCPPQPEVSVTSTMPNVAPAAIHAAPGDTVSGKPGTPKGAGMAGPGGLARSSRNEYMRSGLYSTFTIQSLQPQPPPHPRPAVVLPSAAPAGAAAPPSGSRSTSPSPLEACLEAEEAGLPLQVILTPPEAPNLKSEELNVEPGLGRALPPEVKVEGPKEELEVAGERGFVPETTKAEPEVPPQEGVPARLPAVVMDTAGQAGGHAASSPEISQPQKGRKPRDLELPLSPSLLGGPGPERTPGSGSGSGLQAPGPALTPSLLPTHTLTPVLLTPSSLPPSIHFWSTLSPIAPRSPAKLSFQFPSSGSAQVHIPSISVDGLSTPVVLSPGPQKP
# In short: as §1
# GABPA = target: T3, GABPA (Homo sapiens, UniProt Q06546 1-454); conditions: protein: recombinant; tags: N-terminal GST; dsDNA, one strand shown
# T3 sequence: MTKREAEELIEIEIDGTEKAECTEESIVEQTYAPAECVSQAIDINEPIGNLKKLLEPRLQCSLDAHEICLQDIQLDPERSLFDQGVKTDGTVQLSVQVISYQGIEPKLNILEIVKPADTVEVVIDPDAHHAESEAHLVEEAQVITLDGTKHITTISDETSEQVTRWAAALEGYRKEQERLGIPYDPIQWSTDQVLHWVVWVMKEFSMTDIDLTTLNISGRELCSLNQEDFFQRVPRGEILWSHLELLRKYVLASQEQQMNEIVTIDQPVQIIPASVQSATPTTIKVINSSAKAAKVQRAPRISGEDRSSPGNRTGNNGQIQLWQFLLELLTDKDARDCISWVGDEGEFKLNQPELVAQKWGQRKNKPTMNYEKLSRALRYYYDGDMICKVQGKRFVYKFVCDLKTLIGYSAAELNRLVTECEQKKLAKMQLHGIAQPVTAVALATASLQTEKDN
# In short: as §1
# ERG = target: T4, ERG (Homo sapiens, UniProt P11308 1-479); conditions: protein: recombinant; tags: N-terminal GST; dsDNA, one strand shown
# T4 sequence: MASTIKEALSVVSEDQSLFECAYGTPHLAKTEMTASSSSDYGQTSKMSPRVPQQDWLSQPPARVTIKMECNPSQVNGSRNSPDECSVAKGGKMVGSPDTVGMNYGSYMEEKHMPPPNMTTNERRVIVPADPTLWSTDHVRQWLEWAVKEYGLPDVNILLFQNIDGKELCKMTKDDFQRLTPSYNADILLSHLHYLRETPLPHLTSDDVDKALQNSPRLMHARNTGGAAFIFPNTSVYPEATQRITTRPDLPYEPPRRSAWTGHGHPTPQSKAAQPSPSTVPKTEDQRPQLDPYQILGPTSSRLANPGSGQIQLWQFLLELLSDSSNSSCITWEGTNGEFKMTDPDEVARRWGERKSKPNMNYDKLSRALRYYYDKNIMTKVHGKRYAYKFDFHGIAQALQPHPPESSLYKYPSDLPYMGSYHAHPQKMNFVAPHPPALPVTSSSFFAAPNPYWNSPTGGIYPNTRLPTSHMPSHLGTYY
# In short: as §1
# ELF1 = ELF1 (Homo sapiens, UniProt P32519 1-619); conditions: protein: recombinant; tags: N-terminal GST; dsDNA, one strand shown
# Sequence of ELF1 (P32519 whole entry): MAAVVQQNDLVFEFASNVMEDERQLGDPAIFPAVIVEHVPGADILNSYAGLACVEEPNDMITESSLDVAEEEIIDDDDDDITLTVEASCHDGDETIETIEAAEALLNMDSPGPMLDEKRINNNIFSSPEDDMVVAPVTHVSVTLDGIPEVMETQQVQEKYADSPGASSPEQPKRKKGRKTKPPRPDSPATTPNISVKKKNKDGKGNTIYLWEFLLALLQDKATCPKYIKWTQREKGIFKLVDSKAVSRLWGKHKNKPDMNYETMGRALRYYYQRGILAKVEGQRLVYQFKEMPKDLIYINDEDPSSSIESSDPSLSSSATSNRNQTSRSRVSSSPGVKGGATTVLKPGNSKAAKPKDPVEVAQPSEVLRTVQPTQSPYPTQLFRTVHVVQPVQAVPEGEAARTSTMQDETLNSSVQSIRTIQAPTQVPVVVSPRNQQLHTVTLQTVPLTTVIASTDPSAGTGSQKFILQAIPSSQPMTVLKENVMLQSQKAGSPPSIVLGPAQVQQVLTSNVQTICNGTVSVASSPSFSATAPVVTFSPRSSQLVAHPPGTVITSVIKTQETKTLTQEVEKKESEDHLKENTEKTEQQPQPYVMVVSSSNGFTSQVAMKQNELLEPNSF
# In short: as §1
# EHF = target: T5, EHF (Homo sapiens, UniProt Q9NZC4 1-300); conditions: protein: recombinant; tags: N-terminal GST; dsDNA, one strand shown
# T5 sequence: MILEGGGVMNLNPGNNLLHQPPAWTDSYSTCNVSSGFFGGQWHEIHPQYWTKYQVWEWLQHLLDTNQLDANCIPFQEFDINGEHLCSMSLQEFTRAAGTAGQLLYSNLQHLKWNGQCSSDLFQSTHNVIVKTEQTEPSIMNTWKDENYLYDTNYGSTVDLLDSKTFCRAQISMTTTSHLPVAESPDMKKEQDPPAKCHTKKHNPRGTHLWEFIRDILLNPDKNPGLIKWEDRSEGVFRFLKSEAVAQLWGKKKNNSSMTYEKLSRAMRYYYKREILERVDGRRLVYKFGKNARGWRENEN
# In short: as §1
# SPI1 = SPI1 (Homo sapiens, UniProt P17947 1-270); conditions: protein: recombinant; tags: N-terminal GST; dsDNA, one strand shown
# In short: as §1
# SPIB = SPIB (Homo sapiens, UniProt Q01892 1-262); conditions: protein: recombinant; tags: N-terminal GST; dsDNA, one strand shown
# Sequence of SPIB (Q01892 whole entry): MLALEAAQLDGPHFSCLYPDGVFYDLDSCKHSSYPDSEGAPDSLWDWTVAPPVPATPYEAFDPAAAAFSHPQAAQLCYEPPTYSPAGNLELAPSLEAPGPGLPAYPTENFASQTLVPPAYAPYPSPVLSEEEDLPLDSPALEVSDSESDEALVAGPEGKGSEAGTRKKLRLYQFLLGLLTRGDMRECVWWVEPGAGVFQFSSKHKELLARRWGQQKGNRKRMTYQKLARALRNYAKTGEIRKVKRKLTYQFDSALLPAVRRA
# In short: as §1
# ELK3 = target: T6, ELK3 (Homo sapiens, UniProt P41970 1-407); conditions: protein: recombinant; tags: N-terminal GST; dsDNA, one strand shown
# T6 sequence: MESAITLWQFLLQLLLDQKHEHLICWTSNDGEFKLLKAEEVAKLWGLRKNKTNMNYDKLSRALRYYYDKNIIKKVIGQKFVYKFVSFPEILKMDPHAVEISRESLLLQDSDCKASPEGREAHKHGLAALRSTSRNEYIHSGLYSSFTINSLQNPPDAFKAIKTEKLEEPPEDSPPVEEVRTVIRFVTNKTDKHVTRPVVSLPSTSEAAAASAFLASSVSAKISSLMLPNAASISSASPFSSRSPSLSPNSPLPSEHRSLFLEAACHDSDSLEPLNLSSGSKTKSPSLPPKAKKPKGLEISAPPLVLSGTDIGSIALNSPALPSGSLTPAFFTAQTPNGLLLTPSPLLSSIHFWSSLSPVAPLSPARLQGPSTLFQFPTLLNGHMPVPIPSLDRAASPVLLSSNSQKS
# In short: as §1
# FEV = target: T7, FEV (Homo sapiens, UniProt Q99581 1-238); conditions: protein: recombinant; tags: N-terminal GST; dsDNA, one strand shown
# T7 sequence: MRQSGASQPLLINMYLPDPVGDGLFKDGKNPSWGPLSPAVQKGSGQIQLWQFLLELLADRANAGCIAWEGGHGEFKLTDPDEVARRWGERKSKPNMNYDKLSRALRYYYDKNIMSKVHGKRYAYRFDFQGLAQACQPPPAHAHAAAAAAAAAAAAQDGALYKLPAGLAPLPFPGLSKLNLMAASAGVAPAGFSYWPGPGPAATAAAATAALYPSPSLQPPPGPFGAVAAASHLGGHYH
# In short: as §1
# ETV5 = ETV5 (Homo sapiens, UniProt P41161 1-510); conditions: protein: recombinant; tags: N-terminal GST; dsDNA, one strand shown
# Sequence of ETV5 (P41161 whole entry): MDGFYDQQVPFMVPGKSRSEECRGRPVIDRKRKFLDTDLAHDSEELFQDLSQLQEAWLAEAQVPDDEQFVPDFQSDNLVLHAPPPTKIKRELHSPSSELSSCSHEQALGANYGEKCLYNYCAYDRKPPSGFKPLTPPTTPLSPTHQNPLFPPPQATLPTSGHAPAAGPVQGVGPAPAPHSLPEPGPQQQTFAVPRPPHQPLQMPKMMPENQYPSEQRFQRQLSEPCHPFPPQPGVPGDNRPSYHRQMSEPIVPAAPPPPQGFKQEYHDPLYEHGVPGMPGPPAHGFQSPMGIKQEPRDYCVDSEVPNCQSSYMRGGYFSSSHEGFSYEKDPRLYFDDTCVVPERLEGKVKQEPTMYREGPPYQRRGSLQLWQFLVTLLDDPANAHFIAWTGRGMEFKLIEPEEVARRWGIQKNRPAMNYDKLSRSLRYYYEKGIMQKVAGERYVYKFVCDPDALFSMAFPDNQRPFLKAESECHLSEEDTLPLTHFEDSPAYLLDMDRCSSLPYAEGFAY
# In short: as §1
# HSF1 = HSF1 (Homo sapiens, UniProt Q00613 1-529); conditions: protein: recombinant; tags: N-terminal GST; chain copies: 3; dsDNA, one strand shown
# Sequence of HSF1 (Q00613 whole entry): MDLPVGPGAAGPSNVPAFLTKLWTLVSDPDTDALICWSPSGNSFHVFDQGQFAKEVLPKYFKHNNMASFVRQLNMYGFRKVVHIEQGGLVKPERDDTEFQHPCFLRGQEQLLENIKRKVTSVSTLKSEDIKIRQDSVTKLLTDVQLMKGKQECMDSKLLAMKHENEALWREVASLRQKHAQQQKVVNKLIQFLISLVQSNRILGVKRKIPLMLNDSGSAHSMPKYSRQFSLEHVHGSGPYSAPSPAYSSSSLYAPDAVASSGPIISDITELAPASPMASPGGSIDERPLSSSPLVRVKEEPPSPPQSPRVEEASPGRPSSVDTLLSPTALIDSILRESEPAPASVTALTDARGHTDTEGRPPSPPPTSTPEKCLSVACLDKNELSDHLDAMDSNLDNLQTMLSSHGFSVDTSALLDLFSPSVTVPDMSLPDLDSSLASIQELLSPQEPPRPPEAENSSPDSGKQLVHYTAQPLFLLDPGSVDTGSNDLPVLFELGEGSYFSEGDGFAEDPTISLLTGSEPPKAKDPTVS
# In short: as §1
# SPIC = target: T8, SPIC (Homo sapiens, UniProt Q8N5J4 1-248); conditions: protein: recombinant; tags: N-terminal GST; dsDNA, one strand shown
# T8 sequence: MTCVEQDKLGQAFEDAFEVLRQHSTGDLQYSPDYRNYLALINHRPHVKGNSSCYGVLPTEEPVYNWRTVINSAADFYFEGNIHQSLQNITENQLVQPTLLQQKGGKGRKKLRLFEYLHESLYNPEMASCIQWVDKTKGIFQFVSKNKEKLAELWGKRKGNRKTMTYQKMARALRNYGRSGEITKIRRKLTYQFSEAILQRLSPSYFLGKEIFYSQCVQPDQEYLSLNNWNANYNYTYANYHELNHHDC
# In short: as §1
# ELF4 = ELF4 (Homo sapiens, UniProt Q99607 1-663); conditions: protein: recombinant; tags: N-terminal GST; dsDNA, one strand shown
# Sequence of ELF4 (Q99607 whole entry): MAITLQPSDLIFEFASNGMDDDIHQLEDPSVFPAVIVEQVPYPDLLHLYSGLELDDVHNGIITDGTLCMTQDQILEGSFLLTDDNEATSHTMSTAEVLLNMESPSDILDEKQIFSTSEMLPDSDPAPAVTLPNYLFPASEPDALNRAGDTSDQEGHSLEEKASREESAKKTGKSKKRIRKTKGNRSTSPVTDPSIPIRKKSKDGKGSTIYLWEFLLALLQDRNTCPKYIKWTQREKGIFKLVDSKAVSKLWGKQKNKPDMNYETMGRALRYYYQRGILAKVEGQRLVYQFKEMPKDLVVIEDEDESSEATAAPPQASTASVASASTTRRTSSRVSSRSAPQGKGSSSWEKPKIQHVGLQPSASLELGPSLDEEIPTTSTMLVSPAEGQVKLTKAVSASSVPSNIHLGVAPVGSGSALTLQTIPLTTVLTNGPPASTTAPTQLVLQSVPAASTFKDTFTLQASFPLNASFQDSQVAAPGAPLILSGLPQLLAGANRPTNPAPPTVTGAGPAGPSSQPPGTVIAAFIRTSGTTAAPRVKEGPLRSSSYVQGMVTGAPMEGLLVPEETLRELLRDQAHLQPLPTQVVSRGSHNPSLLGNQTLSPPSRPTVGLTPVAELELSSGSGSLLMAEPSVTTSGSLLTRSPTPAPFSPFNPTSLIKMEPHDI
# In short: as §1
# ELK4 = target: T9, ELK4 (Homo sapiens, UniProt P28324-2 1-405); conditions: protein: recombinant; tags: N-terminal GST; dsDNA, one strand shown
# T9 sequence: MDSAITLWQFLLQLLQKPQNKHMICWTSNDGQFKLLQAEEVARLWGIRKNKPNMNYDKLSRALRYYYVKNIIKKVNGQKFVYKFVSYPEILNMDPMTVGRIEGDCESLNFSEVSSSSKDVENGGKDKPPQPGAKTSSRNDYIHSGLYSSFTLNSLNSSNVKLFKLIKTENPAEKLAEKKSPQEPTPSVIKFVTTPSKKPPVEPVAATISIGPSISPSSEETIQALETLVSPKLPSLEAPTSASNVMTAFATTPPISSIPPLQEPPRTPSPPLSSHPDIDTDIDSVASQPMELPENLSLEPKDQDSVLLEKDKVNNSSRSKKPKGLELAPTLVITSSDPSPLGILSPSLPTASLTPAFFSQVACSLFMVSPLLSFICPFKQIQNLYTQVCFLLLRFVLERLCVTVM
# In short: as §1
# ETV2 = target: T10, ETV2 (Homo sapiens, UniProt O00321 1-342); conditions: protein: recombinant; tags: N-terminal GST; dsDNA, one strand shown
# T10 sequence: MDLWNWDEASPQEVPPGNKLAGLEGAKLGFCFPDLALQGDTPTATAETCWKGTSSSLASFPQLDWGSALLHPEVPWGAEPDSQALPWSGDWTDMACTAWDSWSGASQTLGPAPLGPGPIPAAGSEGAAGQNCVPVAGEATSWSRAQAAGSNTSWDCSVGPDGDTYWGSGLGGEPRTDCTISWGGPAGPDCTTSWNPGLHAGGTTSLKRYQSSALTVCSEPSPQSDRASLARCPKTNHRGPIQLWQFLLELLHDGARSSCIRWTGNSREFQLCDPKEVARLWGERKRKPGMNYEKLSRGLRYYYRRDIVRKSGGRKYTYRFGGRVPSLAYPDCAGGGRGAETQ
# In short: as §1
# ELF3 = target: T11, ELF3 (Homo sapiens, UniProt P78545 1-371); conditions: protein: recombinant; tags: N-terminal GST; dsDNA, one strand shown
# T11 sequence: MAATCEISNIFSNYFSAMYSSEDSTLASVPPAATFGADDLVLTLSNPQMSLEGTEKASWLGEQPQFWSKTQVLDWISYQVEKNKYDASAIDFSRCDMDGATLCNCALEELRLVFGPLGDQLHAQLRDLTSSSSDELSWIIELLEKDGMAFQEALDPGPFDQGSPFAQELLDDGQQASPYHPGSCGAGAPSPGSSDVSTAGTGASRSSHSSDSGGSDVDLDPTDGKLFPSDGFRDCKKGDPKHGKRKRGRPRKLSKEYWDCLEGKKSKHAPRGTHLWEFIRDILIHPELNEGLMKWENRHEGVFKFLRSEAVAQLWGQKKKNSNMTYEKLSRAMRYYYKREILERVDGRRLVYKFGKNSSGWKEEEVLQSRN
# In short: as §1
# CRX = CRX (Homo sapiens, UniProt O43186 1-299); conditions: protein: recombinant; tags: N-terminal GST; dsDNA, one strand shown
# Sequence of CRX (O43186 whole entry): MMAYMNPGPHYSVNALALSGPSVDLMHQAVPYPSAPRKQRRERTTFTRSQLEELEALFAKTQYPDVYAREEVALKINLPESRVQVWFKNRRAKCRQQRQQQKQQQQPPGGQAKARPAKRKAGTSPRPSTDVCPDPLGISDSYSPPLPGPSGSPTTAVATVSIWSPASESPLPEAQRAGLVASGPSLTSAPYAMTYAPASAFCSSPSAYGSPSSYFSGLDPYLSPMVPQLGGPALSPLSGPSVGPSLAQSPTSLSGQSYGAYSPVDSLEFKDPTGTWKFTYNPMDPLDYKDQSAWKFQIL
# In short: as §1
# ETV1 = ETV1 (Homo sapiens, UniProt P50549 1-477); conditions: protein: recombinant; tags: N-terminal GST; dsDNA, one strand shown
# Sequence of ETV1 (P50549 whole entry): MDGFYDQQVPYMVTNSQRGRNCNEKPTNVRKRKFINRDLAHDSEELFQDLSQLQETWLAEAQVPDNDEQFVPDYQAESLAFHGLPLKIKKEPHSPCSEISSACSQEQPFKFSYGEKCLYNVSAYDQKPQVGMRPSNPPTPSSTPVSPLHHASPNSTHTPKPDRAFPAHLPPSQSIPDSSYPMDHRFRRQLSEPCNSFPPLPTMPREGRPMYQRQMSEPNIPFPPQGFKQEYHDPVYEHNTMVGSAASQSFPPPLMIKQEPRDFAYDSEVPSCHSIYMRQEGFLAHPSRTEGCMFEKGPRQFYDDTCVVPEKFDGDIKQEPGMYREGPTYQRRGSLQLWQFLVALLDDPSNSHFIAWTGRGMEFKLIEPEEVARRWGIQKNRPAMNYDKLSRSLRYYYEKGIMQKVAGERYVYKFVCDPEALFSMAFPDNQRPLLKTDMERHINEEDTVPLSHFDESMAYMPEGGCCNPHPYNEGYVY
# In short: as §1
sequence,measurement,setting,value
CGTATA,binding signal,FLI1,"1.12 fold enrichment (6-mer frequency, TF over GST control)"
same,binding signal,ELK1,"1.23 fold enrichment (6-mer frequency, TF over GST control)"
same,binding signal,GABPA,"1.17 fold enrichment (6-mer frequency, TF over GST control)"
same,binding signal,ERG,"1.11 fold enrichment (6-mer frequency, TF over GST control)"
same,binding signal,ELF1,"1.11 fold enrichment (6-mer frequency, TF over GST control)"
same,binding signal,EHF,"1.09 fold enrichment (6-mer frequency, TF over GST control)"
same,binding signal,SPI1,"1.13 fold enrichment (6-mer frequency, TF over GST control)"
same,binding signal,SPIB,"1.25 fold enrichment (6-mer frequency, TF over GST control)"
same,binding signal,ELK3,"1.16 fold enrichment (6-mer frequency, TF over GST control)"
same,binding signal,FEV,"1.04 fold enrichment (6-mer frequency, TF over GST control)"
same,binding signal,ETV5,"1.15 fold enrichment (6-mer frequency, TF over GST control)"
same,binding signal,HSF1,"1.03 fold enrichment (6-mer frequency, TF over GST control)"
same,binding signal,SPIC,"1.19 fold enrichment (6-mer frequency, TF over GST control)"
same,binding signal,ELF4,"1.13 fold enrichment (6-mer frequency, TF over GST control)"
same,binding signal,ELK4,"1.07 fold enrichment (6-mer frequency, TF over GST control)"
same,binding signal,ETV2,"1.12 fold enrichment (6-mer frequency, TF over GST control)"
same,binding signal,ELF3,"1.24 fold enrichment (6-mer frequency, TF over GST control)"
same,binding signal,CRX,"1.07 fold enrichment (6-mer frequency, TF over GST control)"
same,binding signal,ETV1,"1.19 fold enrichment (6-mer frequency, TF over GST control)"
